# A selection: hits, their analogues and other compounds. The true share with any hit is near 4.2%.
# AHR act = AHR activators, primary screen, cell-based, luminescence, luciferase reporter, human; Aryl hydrocarbon receptor (Homo sapiens), P35869; AHR-responsive luciferase reporter cells; activation, % at 5 µM; 2.5% of 320,000 active; AID 2796, 2010; in the data active means activation above about 47%
# esBAF inh = Bmi1 luciferase reporter increase in mESCs, primary screen, esBAF inhibitor project, mouse ES cells, Bmi1 luciferase knock-in, single point; 24 h; 100% = twice the neutral-well signal; reporter increase, % at 12.5 µM; 2% of 350,000 active; AID 602393, 2012; in the data active means activation above about 40%; inconclusive means no clear call, values can overlap the other calls;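 further: a rise in the Bmi1 reporter signal indicates esBAF inhibition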
# MITF TRPM1 HTS = activators of MITF-driven TRPM1 promoter reporter, primary screen, cell-based, SK-MEL-5, luciferase, single point. SK-MEL-5 TRPM1-promoter luciferase, 24 h; % of positive control, neutral wells = 0. activation, % at 12.5 µM. 0.75% of 300,000 active. AID 588334, 2011;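 active means mean activation of at least 80% with every replicate also reaching 80%; inconclusive means mean reaches 80% but some replicate falls short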
# GAA850 FXN act = FXN promoter activators, primary screen, cell-based, luciferase luminescence, HEK293 lucGAA850. AID 540364, 2011. 0.56% of 360,000 active. activation, % at 6 µM. HEK293 lucGAA850 FXN promoter luciferase reporter, 24 h; percent of 10 µM SAHA response;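 active means activation above the average of all compounds screened plus 3 SD, cutoff fixed separately per campaign, cut at about 7.5% in these data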
# Wnt bcat act = Wnt/beta-catenin pathway activators, primary screen, cell-based, plate reader, single point; Wnt/beta-catenin reporter cell assay, activator; activation, % at 9.35 µM; AID 743398, 2014; 1.2% of 300,000 active; in the data active means activation above about 30%, passing the limit was not always enough; inconclusive means no clear call, values can overlap the other calls
# A number is an active result; 0 = inactive; ? = inconclusive; - = no result given.
SMILES,AHR act,esBAF inh,MITF TRPM1 HTS,GAA850 FXN act,Wnt bcat act
Nc1c(C(=O)Nc2ccccc2)sc2nc3c(c(-c4ccco4)c12)CCCC3,0,-,0,0,-
Cc1ccc(-n2ncc3c(NCc4cccnc4)ncnc32)c(C)c1,0,-,0,0,0
O=C1/C(=C/c2cccnc2)SC(=S)N1Cc1ccco1,-,-,0,0,0
Cc1ccc(C2=NCCn3c2c2ccccc2[n+]3[O-])cc1,0,-,0,0,0
COc1ccccc1NC(=O)CC1Nc2ccccc2NC1=O (stereo not given),56,0,-,0,-
COc1ccc(-c2sc3cc4c(cc3c2C#CCO)OCO4)cc1,77.2,0,0,0,0
Cc1cc(NC(=O)c2ccc(Cl)cc2)c(C)cc1O,0,-,0,0,0
C[C@H](CO)N1C[C@H](C)[C@H](CN(C)Cc2ccc3c(c2)OCO3)Oc2c(NC(=O)C3CCOCC3)cccc2C1=O,-,0,-,-,-
CCN(CC)CCn1c(SCC(=O)NCc2ccco2)nc2c(sc3ccccc32)c1=O,0,0,-,0,47
COc1ccc(C2CC(c3ccc4ccccc4c3)=NN2C(=O)CN2CCC(C(N)=O)CC2)cc1 (stereo not given),0,48,0,0,0
Cc1ccc(/C=N/NC(=O)c2cccc(S(=O)(=O)Nc3ccccc3Cl)c2)s1,52.9,0,0,0,0
CNC[C@H]1OCCCC[C@H](C)Oc2ccc(NS(=O)(=O)c3ccccc3)cc2C(=O)N([C@@H](C)CO)C[C@H]1C,-,0,-,-,-
N#C/C(=C\c1ccc([N+](=O)[O-])cc1)C(=O)Nc1ccccc1O,0,-,0,0,0
COc1ccc2c3n([n+]([O-])c2c1)CCN=C3c1ccc(Cl)cc1,0,41.5,0,0,0
COc1ccc(S(=O)(=O)Nc2cc3c4c(oc3c3ccccc23)CC(C)(C)CC4=O)cc1,0,0,-,0,-
O=C(c1cc2ccccc2o1)N1CCCC1,0,-,0,0,0
C(=C\c1nc(N2CCCCCC2)c2ccccc2n1)/c1ccccc1,77.9,-,0,0,0
COc1ccccc1-c1sc2cc3c(cc2c1C#CCO)OCO3,66.8,0,0,0,0
CO[C@@H]1CN(C)C(=O)c2ccc(NS(C)(=O)=O)cc2OC[C@@H](C)N(CCC(F)(F)F)C[C@@H]1C,-,0,-,-,-
COc1ccc(CNC(=O)COC(=O)c2c(NC(C)=O)sc(C)c2C)cc1OC,-,0,-,0,46
CC=Cc1ccc2n(c1=O)C[C@H]1[C@H](CO)[C@@H](C(=O)NCCC)[C@@H]2N1CC1CC1 (mixture of isomers),-,0,-,-,-
COc1ccc(NC(=O)N(C)C[C@H]2OCc3cn(nn3)CCCC(=O)N([C@@H](C)CO)C[C@H]2C)cc1,-,0,-,-,-
COc1ccc(-c2ccc(-c3noc(-c4ccccc4)n3)c(OC)n2)cc1,0,0,0,0,0
O=C(CN1C(=O)NC2(CCCCC2)C1=O)Nc1ccc2c(c1)OCCCO2,0,?,129.7,0,44.4
O=C(C1CCOCC1)N1C[C@@H]2[C@H](c3ccccc31)[C@@H](CO)N2Cc1ccc(Cl)cc1,-,0,-,-,-
SMILES,AHR act,esBAF inh,MITF TRPM1 HTS,GAA850 FXN act,Wnt bcat act
COc1ccc(OC)c(NC(=O)/C=C/c2ccccc2[N+](=O)[O-])c1,70.9,-,0,0,-
CCCC(=O)Nc1ccc2oc(-c3cccnc3)nc2c1,0,-,0,0,37
COc1ccc([C@H]2Cc3cc(O)cc(O)c3C(=O)O2)cc1O,0,0,0,0,41
O=C(Nc1ccccc1)c1ccc(=O)n(Cc2cccc(Cl)c2)c1,0,-,0,0,0
O=c1cc(-c2cccc(F)c2)[nH]c2ccccc12,61.2,0,0,0,0
COc1ccc(-c2ccc(C(=O)Nc3ccccc3)c3occc23)c(C)c1,-,86,-,0,0
Cc1ccccc1-c1cc(=O)c2c(O)cccc2o1,0,0,0,0,0
CN1C(=O)c2cc(NC(=O)c3ccc(Cl)cc3)ccc2OC[C@H]2O[C@@H](CC(=O)O)CC[C@H]21,-,0,-,-,-
c1ccc(-c2nc(-c3nccc4ccccc34)oc2-c2ccccc2)cc1,0,-,109,0,0
C[C@@H]1CN([C@H](C)CO)C(=O)c2cc(NC(=O)Nc3ccc(C(F)(F)F)cc3)ccc2O[C@@H](C)CCCCO[C@H]1CN(C)S(=O)(=O)c1ccccc1,-,0,-,-,-
CC(=O)C1=C(c2ccccc2)N(C(C)=O)n2c(C)nnc2S1,50.6,0,0,0,0
CCOC(=O)c1[nH]c2c(c1C)C(=O)CC(c1ccco1)C2 (stereo not given),0,0,0,0,0
Fc1ccc2cnc(C3=CCCCC3)cc2c1,0,?,103.4,0,33.3
COC(=O)C[C@H]1CC[C@@H]2[C@@H](COc3ccc(NC(=O)c4ccc(OC)cc4)cc3C(=O)N2C)O1,-,0,-,-,-
O=C(Oc1cccc(/C=N/NC(=O)c2ccccn2)c1)c1ccc([N+](=O)[O-])cc1,0,0,0,0,33.7
